From PubChem BioAssay (NCI) come the findings set out here.

About 83,000 compounds went through this panel and 20% of them were active in at least one assay; those are over-represented in the sample as a whole.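 In brief: 96-well plates, 48 h treatment, single concentration, percent growth endpoint.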 Unmarked numbers belong to inactive results. Active and inactive are the calls of the source.

In this assay the test system is SW-620 colon. Kind of assay: NCI-60 one-dose screen, 48 h (100 = growth as untreated, 0 = no growth, -100 = all killed). The following applies: 10 µM unless noted. The protocol: Growth inhibition of the SW-620 human tumor cell line is measured as a screen for anti-cancer activity. Cells are grown in 96 well plates and exposed to the test compound for 48 hours. Compounds are tested at a single concentration, which is 10^-5 M for most compounds. The reported endpoint is percent growth (GI% or GIPRCNT), where numbers from 0 - 100% represent growth inhibition, and numbers from -100% - 0 represent cell death. For example, a value of 40 represents 60% growth inhibition. A value of 0 means no net growth occurred over the course of the experiment. A value of -40 indicates 40% of cells at the beginning of the experiment died by the end of the experiment. A value of -100 means all cells are dead at the end of the experiment.
NCI-60 Human Tumor Cell Lines Screen was performed using the standard one-dose NCI protocol, which is described in more detail at https://dtp.cancer.gov/discovery_development/nci-60/default.htm.
Compounds with GIPRCNT values below 10 were considered active. Activity score was based on GIPRCNT using the following formula: […]
Score is 0 for GIPRCNT values of 100 or above, 50 for GIPRCNT values of 0, and 100 for GIPRCNT values of -100.
Consider `CCCCNC(=O)NS(=O)(=O)c1ccc(N2N=C(c3cc(C)ccc3C)CC2c2cc(OC)c(OC)c(OC)c2)cc1` (stereo not given), for which the growth was 66.6%.

Consider `Cn1c2ccccc2c2c3c(c4c5ccccc5n(CCCCCC#N)c4c21)C(=O)N(O)C3=O`, for which the growth was 14%.

On to `COC(=O)[C@H](C(C)C)n1c(=O)c2cc(OC)c(OC)cc2c2cnc3[nH]ccc3c21`, for which the growth is 61.8%.

Turning to `Cc1nc2nc(N)nc(N)c2nc1C`, the growth was 100%.

For the compound `NS(=O)(=O)N(c1cc(C(F)(F)F)cc(C(F)(F)F)c1)C1CCN(Cc2ccc(F)cc2)CC1`, the growth is 63.8%.

Turning to `CNC(=O)c1cc(Oc2ccc3nc(NC(=O)Nc4ccc(CN5CCOCC5)c(C(F)(F)F)c4)sc3c2)ccn1`, the growth was 27.4%.

With `COc1ccc(-c2cc(NC(=O)Nc3ccc(O)cc3)no2)cc1`, the growth was 76.3%.

With `COC(=O)C12C3C(=O)N(c4ccc(OC)cc4)C(=O)C3C(c3cn(-c4ccccc4)nc3C)N1[C@H](c1cn(-c3ccccc3)nc1C)[C@@H]1C(=O)N(c3ccc(OC)cc3)C(=O)[C@@H]12` (stereo not given in full), the growth is 100%.

On to `O=C(/C=C/c1ccc(B(O)O)cc1)/C=C/c1ccc(B(O)O)cc1`, for which the growth is -25.2% (active).

In the case of `COc1cc(NC(N)=NCC(C)(C)COc2ccc(C(F)(F)F)cc2)cnc1C#N`, the growth is 69.9%.

With `CCOC(=O)C(=Cc1ccccc1F)C(=O)OCC`, the growth is 107%.

Regarding `COc1ccc(C(=O)COc2ccc(/C=C3\Oc4ccc(Cl)cc4C3=O)cc2)cc1`, the growth is 83.6%.

With `CCCCCCNC(=O)Oc1ccc(/C(=C(\C)c2ccccc2)c2ccc(OCCN(CC)CC)cc2)cc1`, the growth was 18.8%.

On to `Nc1ccc2c(c1)C(=O)NC2=O`, for which the growth is 94.8%.

For `Cc1cc2cc3cc(C)c(N(C)C)cc3[n+](C)c2cc1N(C)C`, the growth is 14.6%.

With `CC#Cc1nc2ccccc2c(=O)[nH]1`, the growth was 40.8%.

Turning to `CCOC(=O)c1cnc2ccc(Br)cc2c1Nc1cccc(S(=O)(=O)NC)c1`, the growth was 91.9%.

For the compound `CS(=O)(=O)c1ccc(-c2cnc3ccc(-c4cccc(S(C)(=O)=O)c4)nn23)cc1`, the growth was 75.6%.

`CCOC(=O)C(C#N)C1CCCCC1` (stereo not given): the growth is 106%.

As to `COc1ccc(-c2c3c(nc4n[nH]c(-c5ccc(Cl)cc5)c24)-c2ccccc2C(=O)C3=O)cc1`, the growth was -66.1% (active).

Turning to `C=C(C[n+]1ccccc1)[C@@H]1CC[C@]2(C(=O)OC)CC[C@]3(C)[C@H](CC[C@@H]4[C@@]5(C)CC[C@H](O)C(C)(C)[C@@H]5CC[C@]43C)[C@@H]12`, the growth was 91.6%.

For the compound `COc1cc(/C=C2\CN(C(=O)CCN3CCC(=NO)CC3)C/C(=C\c3cc(OC)c(OC)c(OC)c3)C2=O)cc(OC)c1OC`, the growth was -74.5% (active).

With `COc1ccc(/C=C2\N=C3Sc4cc(Cl)ccc4C(=O)N3C2=O)cc1`, the growth is 97.1%.

On to `Nc1ccc(N2CCOCC2)cc1`, for which the growth was 111%.

Consider `CCCCCCCCCCCCCCCCNCCC[C@@H](C)[C@H]1CC[C@H]2[C@@H]3[C@H](OCCCN)C[C@@H]4C[C@H](OCCCN)CC[C@]4(C)[C@H]3C[C@H](OCCCN)[C@]12C`, for which the growth is -25.3% (active).

`O=C1CC(c2nc3ccccc3[nH]2)CN1C1CCCCC1` (stereo not given): the growth was 106%.

As to `OCC1C2C=CC(C2)C1CO` (stereo not given), the growth was 98%.

On to `CCCCCCCCCC(=O)Oc1ccc(/C(=C(/C)c2ccccc2)c2ccc(OCCN3CCCC3)cc2)cc1`, for which the growth was -21.9% (active).

As to `Cc1cc(-c2nc3ccccc3s2)ccc1NC(=O)COc1ccc(Cl)cc1`, the growth is 106%.

Turning to `CN(C)c1ccc(/C=C\C2=[N+](C)c3ccccc3C2(C)C)cc1`, the growth was 10.3%.

As for `CCCCNc1ccc2c3c1cccc3c(=O)n1c3ccccc3nc21`, the growth was 86.4%.

Turning to `C/C=C/C(N)=O`, the growth was 96.8%.

`COc1cc(OC)c(/C=C/S(=O)(=O)Cc2cnc(OC)c(N)c2)c(OC)c1`: the growth was 22.8%.

Regarding `CN1/C(=C\C=C\C2=[N+](C)c3ccccc3C2(C)C)C(C)(C)c2ccccc21`, the growth is 8.18% (active).

As to `COc1nc2c(cc1S(=O)(=O)c1ccccc1)CCc1c-2cnn1-c1ccc(Cl)cc1`, the growth was 93.1%.

With `COc1ccc(C(=O)c2sc3nc4c(c(C(F)(F)F)c3c2N)CN(C(C)=O)CC4)cc1OC`, the growth was 100%.

Consider `COc1ccc(-c2cc(/C=C3\C(=O)Nc4ccc(Cl)cc43)[nH]n2)cc1`, for which the growth was 26.9%.

Consider `O=C(/C=C/c1ccc(Cl)cc1)c1ccc(O)c(CN2CCN(c3cc4c(cc3F)c(=O)c(C(=O)O)cn4C3CC3)CC2)c1`, for which the growth was 47.8%.

Turning to `CCCCCCCCCc1cc(CN2CCCCC2)c(O)c(CN2CCCCC2)c1`, the growth is 69.8%.

`COc1ncc(-c2ccc3ncnc(Nc4cccc(Cl)c4)c3c2)cc1NS(C)(=O)=O`: the growth is 50.2%.
